In PubChem BioAssay (Tox21):
Several values for one entry are separate records, joined by “and”; a condition that tells them apart may be missing. Identical values can stand only once. Inconclusive results are not listed. Where a structure was tested more than once in an assay, its records may differ in their call. Activity calls are given as the source filed them. Unless noted, calls follow the shape of the dose curve; as a rule, active = well fitted curve in the direction sought with a large enough effect in the repeat runs; inconclusive = weak or mixed curves; inactive = no such curve, though single readings can be large; an effect the other way counts as inactive or inconclusive.

Legend:
[1] = qHTS assay to test for compound auto fluorescence at 535 nm (green) in HEK293 cells (AID 720680)
[2] = qHTS assay to test for compound auto fluorescence at 460 nm (blue) in HEK293 cell free culture (AID 720681)
Outline: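 Blue fluorescence (Ex 405/Em 460 nm, triamterene-equivalent) was read immediately after pin transfer of compound or DMSO into medium (DMEM, 10% FBS) without cells.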

[3] = qHTS assay to test for compound auto fluorescence at 535 nm (green) in HEK293 cell free culture (AID 720682)
Outline: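 DMEM + 10% FBS, cell-free; cpd or DMSO pinned in; Ex485/Em535 read; output as fluorescein-equivalent signal.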

[4] = qHTS assay to test for compound auto fluorescence at 590 nm (red) in HEK293 cell free culture (AID 720683)
Outline: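 Red-channel autofluorescence of compounds in culture medium (DMEM, 10% FBS), no cells, measured at 540/590 nm. Rose Bengal sodium is the reference fluorophore for equivalence.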

[5] = qHTS assay to test for compound auto fluorescence at 590 nm (red) in HepG2 cell free culture (AID 720684)
Outline: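 Cell-free; medium MEM + 10% FBS; compound or DMSO added by pintool; read Ex 540/Em 590 nm; Rose Bengal sodium as red reference fluorophore.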

[6] = qHTS assay to test for compound auto fluorescence at 460 nm (blue) in HepG2 cell free culture (AID 720685)
Outline: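 Cell-free plates of MEM plus 10% FBS received 23 nL compound or DMSO vehicle; blue-channel (405/460 nm) intensity scored against triamterene as reference fluorophore.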

[7] = qHTS assay to test for compound auto fluorescence at 535 nm (green) in HepG2 cell free culture (AID 720686)
[8] = qHTS assay to test for compound auto fluorescence at 460 nm (blue) in HepG2 cells (AID 720687)
Outline: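 Blue-channel autofluorescence (Ex/Em 405/460 nm, triamterene-equivalent) was measured after 1 hr compound exposure at 37 C, 5% CO2. Cells were HepG2, plated overnight at 37 C in MEM plus 10% FBS.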

[9] = target: Glucocorticoid receptor (Homo sapiens) (UniProt P04150); experiment: qHTS assay to identify small molecule agonists of the glucocorticoid receptor (GR) signaling pathway (AID 720691; active = well fitted activation curve with a large enough effect in the signal ratio in the repeat runs, not every such curve was filed as active; the % refers to the signal ratio)
Chain of Glucocorticoid receptor (Homo sapiens) (P04150 whole entry, looked up): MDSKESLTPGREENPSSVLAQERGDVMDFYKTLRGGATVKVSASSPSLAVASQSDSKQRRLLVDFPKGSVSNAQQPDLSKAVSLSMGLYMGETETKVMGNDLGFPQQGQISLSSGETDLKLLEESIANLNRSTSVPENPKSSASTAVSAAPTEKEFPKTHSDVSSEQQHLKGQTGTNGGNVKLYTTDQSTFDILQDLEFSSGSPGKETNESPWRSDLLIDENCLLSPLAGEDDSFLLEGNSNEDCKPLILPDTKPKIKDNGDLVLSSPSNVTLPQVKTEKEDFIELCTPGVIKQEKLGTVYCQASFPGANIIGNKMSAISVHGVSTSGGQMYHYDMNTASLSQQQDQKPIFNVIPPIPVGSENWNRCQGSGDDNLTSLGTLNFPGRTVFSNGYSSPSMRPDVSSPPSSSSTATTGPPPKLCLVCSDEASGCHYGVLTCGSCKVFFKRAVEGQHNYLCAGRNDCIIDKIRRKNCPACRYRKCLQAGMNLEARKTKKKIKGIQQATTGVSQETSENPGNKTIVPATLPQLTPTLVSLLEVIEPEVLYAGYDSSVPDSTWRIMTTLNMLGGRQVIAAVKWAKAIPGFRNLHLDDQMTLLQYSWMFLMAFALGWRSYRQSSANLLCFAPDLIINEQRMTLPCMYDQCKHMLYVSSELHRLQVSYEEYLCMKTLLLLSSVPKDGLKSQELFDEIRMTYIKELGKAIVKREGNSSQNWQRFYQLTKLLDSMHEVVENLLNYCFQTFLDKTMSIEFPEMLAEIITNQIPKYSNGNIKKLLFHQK
Outline: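 Compounds in DMSO, alongside positive controls, were added to GR-bla HeLa reporter cells and incubated 18 h at 37 C; GRE-driven beta-lactamase was detected by fluorescence after 2 h with FRET substrate at room temperature.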

[10] = target: Glucocorticoid receptor (Homo sapiens) (UniProt P04150); experiment: qHTS assay to identify small molecule antagonists of the glucocorticoid receptor (GR) signaling pathway (AID 720692; active = well fitted inhibition curve with a large enough effect in the signal ratio in the repeat runs, not every such curve was filed as active; the % refers to the signal ratio)
Outline: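 In a 1536-well cell format, compounds were added 4 h after seeding GR-bla HeLa cells, together with dexamethasone at 5 nM final; reporter activity was measured by FRET-substrate fluorescence following 18 h at 37 C.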

[11] = qHTS assay to identify small molecule antagonists of the glucocorticoid receptor (GR) signaling pathway - cell viability counter screen (AID 720693); also: nearly all actives have a fitted effect of over 55% in size
[12] = qHTS assay for identifying genotoxic compounds that show differential cytotoxicity against isogenic chicken DT40 cell lines with known DNA damage response pathways - wild type cell line (AID 743012); also: nearly all actives have a fitted effect of over 60% in size; also: potency is read from the fitted curve at half-maximal effect
Outline: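 Viability of DNA repair-proficient chicken DT40 cells was assessed by CellTiter-Glo luminescence following 40 h compound exposure at 37 C/5% CO2.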

[13] = qHTS assay for identifying genotoxic compounds that show differential cytotoxicity against isogenic chicken DT40 cell lines with known DNA damage response pathways - Rev3 mutant cell line (AID 743014); also: nearly all actives have a fitted effect of over 55% in size; also: potency is read from the fitted curve at half-maximal effect
[14] = qHTS assay for identifying genotoxic compounds that show differential cytotoxicity against isogenic chicken DT40 cell lines with known DNA damage response pathways - Rad54/Ku70 mutant cell line (AID 743015); also: nearly all actives have a fitted effect of over 60% in size; also: potency is read from the fitted curve at half-maximal effect
[15] = qHTS assay to identify small molecule antagonists of the androgen receptor (AR) signaling pathway - cell viability counter screen (AID 743033; also: nearly all actives have a fitted effect of over 45% in size)
[16] = qHTS assay to identify small molecule antagonists of the androgen receptor (AR) signaling pathway using the MDA cell line - cell viability counter screen (AID 743041; also: nearly all actives have a fitted effect of over 45% in size)
Outline: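 Viability read by CellTiter-Fluor fluorescence in the same wells as the antagonist screen, added after 15.5 h of a 16 h, 37C exposure. Human breast carcinoma MDA-kb2 AR-luc cells, compounds co-dosed with agonist R1881.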

Measured: Potency

Cc1ccc2c(c1)C(=O)OC2=O
inactive: all assays above

CC(C)(C)c1cccc(C(C)(C)C)c1O
not listed: [14]
inactive: all other assays above

C=CC(=O)OCCCC
not listed: [8]
inactive: all other assays above

C=C[Si](OCCOC)(OCCOC)OCCOC
active: [12] 43.3 µM
inactive and 30.6 µM (active): [13] | [14]
not listed: [8]
inactive: all other assays above

C=CC(C)(O)CCC=C(C)C (centres undefined)
not listed: [12]
inactive: all other assays above

C=CCCCCCCCCCC
not listed: [8] | [14]
inactive: all other assays above

O=C(O)c1cc(=O)[nH]c(=O)[nH]1
not listed: [12]
inactive: all other assays above

O=C(O)CCCC(=O)O
not listed: [8] | [14]
inactive: all other assays above
